Drawing on PubChem BioAssay (NCI), this text covers growth for 13 compounds.

About 83,000 compounds went through this panel and 20% of them were active in at least one assay; those are over-represented in the sample as a whole.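 Cells were grown in 96-well plates and exposed to the test compound at a single concentration for 48 hours; results are reported as percent growth, with values below 10 considered active.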 A number with no mark means an inactive call. Activity calls are given as the source filed them.

Holding throughout (test): NCI-60 one-dose screen, 48 h (100 = growth as untreated, 0 = no growth, -100 = all killed)
Holding throughout (details): 10 µM unless noted

The subject of assay [1] is NCI-H23 lung.
For assay [2], the system named is NCI-H226 lung.
For assay [3], the system named is NCI-H322M lung.
The subject of assay [4] is HOP-62 NSCLC.
Assay [5] relates to NCI-H460 lung.
For assay [6], the system named is HOP-92 NSCLC.
The test system of assay [7] is NCI-H522 lung.
For assay [8], the system named is A549/ATCC NSCLC.
Assay [9] relates to 786-0 renal.
In assay [10] the test system is COLO 205 colon.

In the case of `CC/C(=C(\c1ccc(O)cc1)c1ccc(OCCN(C)CCN(C)C(=O)CCC(=O)c2c(C)[nH]c(/C=C3\N=C(c4ccc[nH]4)C=C3OC)c2C)cc1)c1ccccc1`, the growth in assay [1] was 80.1%; in [2], 77%; in assay [3], 70.4%; in assay [4] it was 91.3%; in assay [5], 58.2%; in assay [6] it was 58.8%. Further, the growth in assay [7] is 81.9%; in assay [8] it was 76.4%; in [9] it was 87.5%; in assay [10], 89.8%.
For the compound `Cc1ccc(Oc2nc3ccccc3cc2-c2nnc(Cn3c(COc4ccccc4)nc4ccccc43)o2)cc1`, the growth in assay [1] was 66.5%; in [2], 64.9%; in assay [3] it was 92.3%; in assay [4], 49.8%; in assay [5], 94.1%; in assay [6], 14.2%. The growth is 70.2% in assay [7], 81.3% in assay [8], 62.7% in assay [9] and 84.6% in assay [10].
Turning to `COc1ccc(/C=c2\sc3n(c2=O)C2C(NN=3)N(C)C(=O)N2C)cc1` (stereo not given), the growth was 36.3% in assay [1]; 94.1% in assay [2]; 46.6% in assay [3]; 21% in assay [4]; 9.54% (active) in assay [5]; 54.7% in assay [6]. In addition, the growth is 10.1% in assay [7], 33% in [8], 23% in assay [9] and -8.52% (active) in assay [10].
In the case of `COc1ccc(/C=C/C(=O)c2ccc(B(O)O)cc2)cc1O`, the growth in assay [1] was 88%; in [2], 92.5%; in [3], 96.3%; in [4], 89.8%; in assay [5], 73.2%; in assay [6], 52.4%. For the same compound, the growth was 85.6% in assay [7], 66.3% in [8], 84.9% in assay [9] and 101% in assay [10].
In the case of `O=C(Nc1ccc(Cl)cc1)c1cc(-c2ccc(F)cc2)c2sc(=O)[nH]c2n1`, the growth in [1] is 5.26% (active); in assay [2], 11.6%; in assay [3], 13.2%; in assay [4] it was 6.64% (active); in assay [5], 1.4% (active); in assay [6], -24.2% (active). The growth in [7] is 3.59% (active); in assay [8], 12.2%; in assay [9] it was 14.5%; in [10], 8.8% (active).
For the compound `COc1cccc2cc(-c3cc4ccccc4[nH]3)c(=NC(=O)c3ccc(Cl)cc3)oc12`, the growth in [1] is 40.2%; in [2] it was 83.2%; in assay [3], 93.3%; in assay [4], 57.7%; in [5], 85.3%; in [6], -0.489% (active). The growth is 9.69% (active) in [7], 65.5% in [8], 69.5% in assay [9] and 100% in [10].
As to `O=c1oc2c([nH]c3ccc4ccccc4c32)c2ccccc12`, the growth in assay [1] was 93.6%; in assay [2], 104%; in assay [3], 101%; in [4] it was 103%; in assay [5] it was 112%; in [6], 90.2%. Also, the growth is 102% in [7], 134% in [8], 102% in assay [9] and 108% in [10].
On to `O=C1CCCCN1CCCCC#Cc1ccccc1C#Cc1ccc([N+](=O)[O-])cc1`, for which the growth in assay [1] is 59%; in assay [2] it was 57.1%; in assay [3], 71%; in [4], 64.9%; in assay [5] it was 11.5%; in assay [6] it was 39.6%. Besides, the growth was 56.3% in assay [7], 50.1% in [8], 60.6% in [9] and 45.8% in [10].
Regarding `NC(=O)NC(=O)/C=C/C(=O)OCCCl`, the growth was 111% in assay [1]; 98.2% in assay [2]; 105% in assay [3]; 114% in assay [4]; 104% in assay [5]; 71.6% in assay [6]. Moreover, the growth in assay [7] is -42.5% (active); in assay [8] it was 105%; in assay [9], 125%; in [10] it was 97.7%.
Turning to `COc1ccc(-c2cn[nH]c2-c2cc(OC)c3c(c2)OCO3)cc1`, the growth in [1] is 18.3%; in assay [2], 47.7%; in [3], 15%; in [4], 22.1%; in assay [5], 8.74% (active); in assay [6] it was 33.4%. For the same compound, the growth in assay [7] was -43.9% (active); in assay [8] it was 19.8%; in assay [9], 26%; in assay [10], -44.2% (active).
As for `CCOC(=O)[C@H](CSSc1ncnc2cc[nH]c12)NC(=O)[C@@H](C)c1ccc2cc(OC)ccc2c1`, the growth in [1] is 19.9%; in assay [2] it was 39.9%; in assay [3], 10.7%; in assay [4] it was 23.2%; in assay [5] it was 32.7%; in assay [6], 46%. Also, the growth is 11.3% in [7], 59.9% in assay [8], 25.5% in assay [9] and 3.67% (active) in assay [10].
Consider `NC(=O)c1c(NC(=O)c2ccc3c(c2)OCO3)sc2c1CCC(=O)C2`, for which the growth in assay [1] is -12.6% (active); in assay [2], -5.74% (active); in [3], 14.8%; in assay [4], 14.9%; in assay [5] it was 3.04% (active); in assay [6], -21% (active). The growth in assay [7] is -58.9% (active); in assay [8], -9.76% (active); in assay [9], 12.2%; in [10], -42.2% (active).
As for `FC(F)(F)c1cccc(-n2nnc3cnc(Nc4ccc(N5CCCCC5)cc4)nc32)c1`, the growth is 66.5% in assay [1]; 92.4% in assay [2]; 90.7% in assay [3]; 98.1% in [4]; 12.6% in [5]; 110% in [6]. In addition, the growth is 2.95% (active) in [7], 20.9% in [8], 25.3% in assay [9] and 77.2% in [10].
